From PubChem BioAssay
miR-122 inh: miR-122 suppressors via Renilla sensor increase, primary screen, cell-based, Huh7 psiCHECK-miR122, Renilla luciferase, single point; 48 h; activation, % at 12.5 µM; 340,000 tested, 0.14% active;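 active means mean activation of 30% or more, with every replicate also reaching 30%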;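 further: 0% = median of neutral control wells and 100% = median of positive control wells; higher luciferase signal means stronger suppression of miR-122 activity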
* = called active by the depositor. This excerpt belongs to a sample that is enriched for hits.

SMILES | miR-122 inh
C[C@@H]1CN([C@@H](C)CO)C(=O)c2cc(-c3cccnc3)cnc2O[C@@H]1CN(C)Cc1ccc(Oc2ccccc2)cc1 | 2
CC(=O)N(C)C[C@@H]1Oc2cc(C#CC3CCCCC3)ccc2S(=O)(=O)N([C@H](C)CO)C[C@@H]1C | 1
C[C@@H]1CN([C@@H](C)CO)C(=O)c2cc(-c3ccc(F)cc3)cnc2O[C@H]1CN(C)Cc1cccnc1 | 2
CCS(=O)(=O)Nc1ccc2c(c1)C(=O)N(C)C[C@@H](OC)[C@H](C)CN(Cc1cccnc1)[C@H](C)CO2 | 0
COc1cccc(C(=O)Nc2ccc(C(=O)O)cc2)c1 | -113
C[C@H](CO)N1C[C@H](C)[C@H](CN(C)Cc2cncnc2)Oc2cc(-c3ccccc3)ccc2S1(=O)=O | 2
C[C@@H]1CN([C@H](C)CO)S(=O)(=O)c2ccc(-c3ccccc3)cc2O[C@H]1CN(C)Cc1cncnc1 | -16
Cc1ccc(-c2ccc3c(c2)O[C@@H](CN(C)Cc2cccc(C(=O)O)c2)[C@@H](C)CN([C@@H](C)CO)S3(=O)=O)cc1 | 2
COc1ccc(C#Cc2cnc3c(c2)C(=O)N([C@H](C)CO)C[C@@H](C)[C@H](CN(C)CC2CCOCC2)O3)cc1 | 1
COc1ccc(S(=O)(=O)Nc2ccc3c(c2)CC(=O)N([C@H](C)CO)C[C@H](C)[C@H](CN(C)Cc2ccc(C(=O)Nc4ccccc4N)cc2)O3)cc1 | -212
CCN1CCN(Cc2ccc(NC(=O)c3cc(NC(=O)c4cc5cccc(OC)c5o4)cc(OC)c3)cc2C(F)(F)F)CC1 | 31*
C[C@@H]1CN([C@@H](C)CO)C(=O)c2cc(C#CC(C)(C)O)cnc2O[C@@H]1CN(C)C(=O)C1CC1 | -9
Cc1ccc(-c2ccc3c(c2)O[C@H](CN(C)Cc2cccc(C(=O)O)c2)[C@@H](C)CN([C@H](C)CO)S3(=O)=O)cc1 | -16
COc1ccc(C(=O)N[C@H](C(=O)Nc2nc3ccccc3[nH]2)C(C)C)cc1 | -117
O=C(c1ccc(F)cc1)N1C[C@H]2[C@@H](c3ccccc31)[C@@H](CO)N2C(=O)c1ccc(F)cc1 | -364
CCCNC(=O)N(C)C[C@@H]1Oc2cc(Br)ccc2S(=O)(=O)N([C@H](C)CO)C[C@H]1C | 4
COc1ccc(NS(=O)(=O)c2ccc3ccccc3c2)c2ncccc12 | -104
COCC(=O)Nc1ccc2c(c1)OC[C@@H](C)N(C(C)=O)C[C@@H](C)[C@@H](OC)CN(C)C2=O | -2
O=C(Nc1nc(-c2cc3ccccc3o2)cs1)c1ccc(S(=O)(=O)N2CCCC2)cc1 | 52*
Cc1ccc(-c2cnc3c(c2)C(=O)N([C@@H](C)CO)C[C@@H](C)[C@@H](CN(C)C(=O)c2ccncc2)O3)cc1 | 7
C[C@H](CO)N1C[C@H](C)[C@H](CN(C)C(=O)CC2CC2)Oc2cc(C3=CCCCC3)ccc2S1(=O)=O | -3
CCCC#Cc1ccc2c(c1)O[C@H](CN(C)C(=O)c1cccnc1)[C@H](C)CN([C@H](C)CO)S2(=O)=O | 11
C[C@H]1CN([C@@H](C)CO)C(=O)c2cc(C3=CCCCC3)cnc2O[C@@H]1CN(C)CC1CCOCC1 | -3
COCC(=O)N(C)C[C@@H]1Oc2cc(C#CC(C)C)ccc2S(=O)(=O)N([C@H](C)CO)C[C@@H]1C | 0
CCN(CC)S(=O)(=O)c1cc(C(=O)N(C)CC(=O)Nc2ccc(Cl)cc2)ccc1Cl | -168
SMILES | miR-122 inh
CC(C)C#Cc1ccc2c(c1)O[C@H](CN(C)C(=O)c1ccncc1)[C@H](C)CN([C@@H](C)CO)S2(=O)=O | 40*
C[C@H]1CN([C@@H](C)CO)C(=O)c2cc(/C=C/c3ccccc3)cnc2O[C@H]1CN(C)C(=O)C1CCC1 | 5
C[C@H](CO)N1C[C@H](C)[C@@H](CN(C)C(=O)NC2CCCCC2)Oc2ncc(-c3ccccc3F)cc2C1=O | -20
Cc1ccc(C(=O)OCn2ncc(Cl)c(Cl)c2=O)cc1 | 74*
CN(C)CCNc1nc2sc3c(c2c(=O)n1CCc1ccccc1)CCCCC3 | 32*
CCC(=O)N(C)C[C@@H]1Oc2ncc(C#Cc3ccccc3OC)cc2C(=O)N([C@H](C)CO)C[C@H]1C | 6
C[C@@H]1CN([C@@H](C)CO)C(=O)c2cc(-c3ccccc3F)cnc2O[C@@H]1CN(C)Cc1ccccc1F | 0
CN1[C@@H](CO)[C@@H]2c3ccccc3N(C(=O)Nc3cc(F)ccc3F)C[C@@H]21 | 33*
COCC#Cc1cnc2c(c1)C(=O)N([C@@H](C)CO)C[C@@H](C)[C@H](CN(C)C(=O)Nc1c(C)noc1C)O2 | 5
C[C@H](CO)N1C[C@H](C)[C@H](CN(C)C)Oc2ncc(C#CC3CC3)cc2C1=O | 0
C[C@H]1CN([C@@H](C)CO)C(=O)c2cc(/C=C/c3ccccc3)cnc2O[C@@H]1CN(C)C(=O)c1cccnc1 | 2
CC(C)C#Cc1ccc2c(c1)O[C@H](CN(C)C(=O)c1ccccc1)[C@H](C)CN([C@H](C)CO)S2(=O)=O | 12
COCC#Cc1ccc2c(c1)O[C@@H](CN(C)C(=O)C1CCCCC1)[C@H](C)CN([C@H](C)CO)S2(=O)=O | -12
